Screening data deposited in PubChem by SRMLSC.
Sampled rows, rich in hits. Any-hit rate of the full collection: about 6.8%.
PMK inhibit = S. pneumoniae PMK inhibitors, primary screen, biochemical, mevalonate pathway, pilot trial included | phosphomevalonate kinase (Streptococcus pneumoniae D39) | purified PMK, PK/LDH-coupled NADH absorbance 340 nm | inhibition, % at 10 µM | hit rate 0.49% among 65,000;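 active = top-ranked compounds by inhibition in the single 10 µM screen, taking a fixed number of the strongest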
Spn MK inh = S. pneumoniae MK inhibitors, primary screen, biochemical, PK/LDH-coupled NADH absorbance | mevalonate kinase [Streptococcus pneumoniae D39] | purified MK, PK/LDH-coupled NADH absorbance 340 nm | inhibition, % at 10 µM | hit rate 0.48% among 65,000 | AID 555, 2006;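 active = ranked among the strongest by inhibition in the single 10 µM screen, a fixed top-ranked set picked for dose follow-up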
Autofluor 339 = intrinsic fluorescence of library compounds, ex339/em460 – biochemical, MLSMR library, data from DPM-DC assay, artefact control, profiling panel | compound autofluorescence, ex339/em460 nm, NADH buffer; stronger effect = higher value; 1 = no-compound wells, NADH background | fluorescence fold increase at 10 µM | hit rate 5.5% among 65,000 | AID 709, 2007;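 active = at 10 µM, mean starting fluorescence two-fold or more over control wells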;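 also: signal is the first read of a kinetic run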
A340 absorber = compound light absorbance at 340 nm, profiling panel, artefact control, biochemical, MLSMR library, data from PS, PMK, MK assays; compound absorbance at 340 nm, fold over control; fold change at 10 µM; 65,000 tested, under 10 active;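 active = at 10 µM dose, initial 340 nm absorbance at least 2 fold that of control wells; inactive = change under 2 fold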;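 also: initial absorbance extrapolated from kinetic A340 decline of NADH oxidation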
NADH coupling = inhibitors of PK/LDH coupling enzymes, profiling panel, artefact control, biochemical, MLSMR library; hit rate 0.02% among 65,000; coupled PK/LDH NADH assays, four targets; IC50, µM (doses to about 10 µM);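 active = single-dose screening hits from any of four coupled enzyme assays that gave an IC50 when retested across doses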;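 also: the DPM-DC format reads NADH fluorescence rather than 340 nm absorbance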
Spn DPM-DC inh = S. pneumoniae DPM-DC inhibitors, primary screen, biochemical, PK/LDH-coupled NADH fluorescence; calls only at 10 µM; AID 556, 2006; purified DPM-DC; hit rate 0.49% among 65,000; diphosphomevalonate decarboxylase (Streptococcus pneumoniae D39);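 active = the 320 compounds with the highest percent inhibition in the single-dose primary screen, excluding strongly autofluorescent ones, cut at about 32% in these data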;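 also: kinetic rate of NADH fluorescence loss reporting ADP formed by the decarboxylase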
Large screens that a line does not name were inactive; ! = a repeat was not active; [ ] = another dose, or the depositor's remark.

CCOC(=O)c1nn(-c2ccccc2)c(C(=O)OCC)c1N	Autofluor 339 3.8 (not shown: Spn DPM-DC inh)
COc1ccc(NC(=O)Cn2c(=O)sc3ccccc32)c(OC)c1	none
CCOC(=O)CSc1nc(N)c(C(=O)Nc2ccc(N(C)C)cc2)s1	none
CC1(C)CC(=O)C(C(C2=C(O)CC(C)(C)CC2=O)c2cccnc2)C(=O)C1 (configuration not stated)	none
CN(C)c1ccc(C(c2nnnn2CCOC(=O)Nc2ccc(Cl)cc2)N2CCOCC2)cc1 (configuration not stated)	none
CCC1CCCCN1C(=O)N[C@@H](Cc1ccccc1)C(=O)O (some centres not stated)	none
Cc1ccc(CNC(=O)c2ccccc2NC(=O)CSc2nnnn2C)cc1	none
COC(=O)c1cc(=O)nc2sccn12	PMK inhibit 27.0
O=C(CSc1ncnc2c1cnn2-c1ccccc1)Nc1ccc2c(c1)OCO2	Spn DPM-DC inh active
COc1ccc(CNC(=O)C(OC(C)=O)c2ccccn2)cc1 (configuration not stated)	none
Cc1ccc(CNC(=O)CCS(=O)(=O)c2cc(Br)cc3c2N(C(=O)C2CC2)CC3)o1	none
CN(C)C(=O)COc1ccc2cc(-c3ccccc3)c(=O)oc2c1	Autofluor 339 2.95 (not shown: Spn DPM-DC inh)
CN(C(=O)C1CCOC1)c1nnc(-c2ccccn2)s1 (configuration not stated)	none
CCOC(=O)C1CCCN(C(=O)c2ccco2)C1 (configuration not stated)	none
CC(C(=O)N1c2ccc(F)cc2CCC1C)N1C(=O)c2ccccc2C1=O (configuration not stated)	none
Cc1ccc(C2NC(=O)NC3=C2CCc2ccccc23)cc1 (configuration not stated)	Autofluor 339 2.6
Cc1cc(F)ccc1S(=O)(=O)Nc1ccccc1C(=O)Nc1ncn[nH]1	Autofluor 339 2.3 (not shown: Spn DPM-DC inh)
CCOC(=O)C1=C(c2ccccc2)NC(SCC(=O)Nc2ccccc2C)=C(C#N)C1c1ccco1 (configuration not stated)	none
Cn1cc(C(=O)NCCN2CCN(c3ccccc3F)CC2)c2c3ccccc3n(C)c2c1=O	Autofluor 339 3.5
CCCOc1ccc2c(C)c(CC(=O)OC)c(=O)oc2c1	Autofluor 339 3.72 (not shown: Spn DPM-DC inh)
Cc1ccccc1N(C)S(=O)(=O)c1ccc2[nH]cc(C(=O)NCC3CCCO3)c(=O)c2c1 (configuration not stated)	Autofluor 339 2.1
CCOC(=O)C1(C)NC(c2ccc(OC)cc2OC)C2C(=O)N(c3cccc(OC)c3)C(=O)C21 (configuration not stated)	none
CN(C(=O)c1ccc(NC(=O)c2cnccn2)cc1)C1CCCCC1	none
CS(=O)(=O)N1CCCC(C(=O)NCc2ccc(F)cc2)C1 (configuration not stated)	none
Cc1cccc(OCc2nc(C#N)c(N3CC(C)CC(C)C3)o2)c1 (configuration not stated)	none
COc1ccc(-c2ccc(-c3noc(-c4ccccc4)n3)c(OC)n2)cc1	Autofluor 339 3 (not shown: Spn DPM-DC inh)
O=C(CCSc1nc(-c2ccco2)cc(C(F)(F)F)n1)N1CCN(c2ccccc2)CC1	none
COc1ccc(OC)c2c1CCC2=O	Autofluor 339 2.3 (not shown: Spn DPM-DC inh)
O=C(Cn1c(C(=O)N2CCN(C3CCCC3)CC2)cc2sccc21)c1ccccc1	none
Cc1ccc2c(c1)c1c3n2CCN(C(=O)Cn2c(-c4ccccc4)noc2=O)C3CCC1 (configuration not stated)	Autofluor 339 3.23
CC(C)(C)NC(=O)CSc1ncnc2c1nnn2Cc1ccccc1Cl	PMK inhibit 40
CCOC(=O)C1=C(CSc2nc(C)ccc2C#N)OC(N)=C(C#N)C1c1cccc(OC)c1OC (configuration not stated)	none
CS(=O)(=O)Nc1ccccc1C(=O)NC1CC2CCC1C2 (configuration not stated)	Autofluor 339 3.8 (not shown: Spn DPM-DC inh)
COc1ccc(-c2cc(C(F)(F)F)nc(NC3CCCC3)n2)cc1OC	none
Cc1ccc(-n2nc(C)c3c(C)c(CCC(=O)NCc4ccco4)c(C)nc32)cc1	Autofluor 339 2.2 (not shown: Spn DPM-DC inh)
COC(=O)c1nc(-c2ccccc2)oc1N(C)C	Autofluor 339 3.83 (not shown: Spn DPM-DC inh)
CCN(CC)c1ccc(C2C(C(=O)OC)=C(C)NC(C)=C2C(=O)OC)cc1	none
COC(=O)C1=C(C)NC(=O)NC1c1ccc(OCC(=O)N2CCCCC2)cc1 (configuration not stated)	none
CCCSc1nc(N2CCCC2)c2c(c1C#N)CC(C)(C)OC2	none
Clc1ccc2nc(N3CCNCC3)nc(-c3ccccc3)c2c1	Autofluor 339 2.3 (not shown: Spn DPM-DC inh)
CCCOc1ccccc1C1C(C(=O)OC)=CN(C(C)C)C=C1C(=O)OC	Autofluor 339 3.87 (not shown: Spn DPM-DC inh)
CSCCC(NC(C)=O)C(=O)Oc1ccc2c3c(c(=O)oc2c1)CCCC3 (configuration not stated)	Autofluor 339 2.14 (not shown: Spn DPM-DC inh)
COc1ccc2cc(C(=O)NC3CCCCC3)c(=O)oc2c1	Autofluor 339 3.5 (not shown: Spn DPM-DC inh)
Cc1cccc(C(=O)Nc2cc(=O)n(C)c(=O)n2C)c1	Spn DPM-DC inh active
COc1ccc(-c2ccc(-c3noc(-c4cccc(OC)c4)n3)c(OC)n2)cc1	Autofluor 339 3.8 (not shown: Spn DPM-DC inh)
Cc1cc(=O)oc2c(CN3CCCCC3)c(O)c(Cl)cc12	Autofluor 339 2.4 (not shown: Spn DPM-DC inh)
COc1ccc(N2CCN(C(=O)CNC(=O)Cn3c(C)cc4ccccc4c3=O)CC2)cc1	none
OCCN(CCO)c1nc(N2CCCCC2)c2nc(N(CCO)CCO)nc(N3CCCCC3)c2n1	Autofluor 339 2.2 (not shown: Spn DPM-DC inh)
c1ccc(-c2nc(NCc3cccnc3)c3oc4ccccc4c3n2)cc1	none
c1ccc(OCc2nc(-c3ccccc3)no2)cc1	none
Cc1occc1-c1nnc(SCC(=O)N2CCOCC2)n1Cc1ccco1	PMK inhibit 27
O=C(Cn1c(=O)n(CCCC(=O)NC2CCCC2)c(=O)c2ccccc21)NCCC1=CCCCC1	none
CCOC(=O)N1CCN(C(=O)COc2ccc3c(c2)C(=O)CC2(CCN(C(C)=O)CC2)O3)CC1	Autofluor 339 5 (not shown: Spn DPM-DC inh)
Nc1nnc(SCC(=O)NCc2ccc3c(c2)OCO3)s1	none
O=C(Nc1ccccc1)N(CCCN1CCOCC1)Cc1cc2cc3c(cc2[nH]c1=O)OCCO3	Autofluor 339 2.5 (not shown: Spn DPM-DC inh)
COc1cc2c(cc1NC(=O)CSc1nnnn1-c1ccccc1)oc1ccccc12	Autofluor 339 2.2
CCn1nnc(NC(=O)c2cccnc2)n1	none
Cc1cc(C)c2c(=O)n(CC(=O)NCCCN3CCOCC3)sc2n1	none
Cc1nc(Cc2nnc(SCc3nc(N)nc(Nc4ccccc4C)n3)o2)cs1	none
COc1ccc(-c2nnc(SCC(=O)NC(=O)NCc3ccco3)o2)cc1	none
